Data as given in PubChem BioAssay.
Active and inactive are the calls of the source. The rule behind the calls is not given here.

biological target: Pantothenate synthetase (Mycobacterium tuberculosis (strain ATCC 25618 / H37Rv)) (UniProt P9WIL5); assay: Recombinant Mtb pantothenate synthetase (PanC) inhibitors, coupled enzyme, confirmatory (AID 375); conditions: coupled enzyme assay; at 10 µM, stronger effect = higher value;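 note: 0% = full reaction with vehicle and 100% = no enzyme background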
Sequence (P9WIL5 whole entry, looked up): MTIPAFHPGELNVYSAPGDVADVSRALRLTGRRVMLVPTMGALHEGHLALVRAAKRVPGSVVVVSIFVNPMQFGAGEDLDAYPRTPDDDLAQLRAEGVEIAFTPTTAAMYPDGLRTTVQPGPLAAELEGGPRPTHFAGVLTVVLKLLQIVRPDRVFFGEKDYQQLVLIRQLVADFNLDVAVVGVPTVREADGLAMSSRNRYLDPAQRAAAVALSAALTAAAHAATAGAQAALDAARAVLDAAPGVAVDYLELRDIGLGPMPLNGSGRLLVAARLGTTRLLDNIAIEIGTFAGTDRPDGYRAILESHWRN

| Compound | inhibition |
| --- | --- |
| COC(=O)c1sc(NC(=O)COc2ccccc2OC)nc1C | 0% (inactive) |
| O=C1CC(c2ccccc2)CC(O)=C1C=NCCN1CCOCC1 (configuration not stated) | 5% (inactive) |
| COC(=O)c1ccccc1NC(=O)CN1CCC(n2nnc3cc(F)ccc32)CC1 | 0% (inactive) |
| CCCCOc1ccc(C(=O)Nc2ccc(N3CCN(C(=O)C(C)C)CC3)cc2)cc1 | 6% (inactive) |
| CCOC(=O)Cc1c(C)c2c(O)cc(O)cc2oc1=O | 8% (inactive) |
| NC(=O)c1ccsc1NC(=O)COC(=O)Cc1ccsc1 | 3% (inactive) |
| CCC(C)(C(=O)NC1CCCC1)N(Cc1cccs1)C(=O)Cc1cccs1 (configuration not stated) | 0% (inactive) |
| O=C(Nc1cccc(C(F)(F)F)c1)c1cccnc1N1CCCC1 | 4% (inactive) |
| CN(C)/C=N/c1ncnc2c1cnn2-c1ccc(C(F)(F)F)cn1 | 3% (inactive) |
| COc1ccccc1-c1cc(C(=O)NCCCn2ccnc2)no1 | 0% (inactive) |
| Cc1c(NC(=O)CSc2nnc3sc4ccccc4n23)c(=O)n(-c2ccccc2)n1C | 0% (inactive) |
| CC1Cc2nc(SCC(=O)Nc3ccccc3F)n(C)c(=O)c2S1 (configuration not stated) | 7% (inactive) |
| C=CCNC(=O)CNS(=O)(=O)c1ccc(F)cc1 | 2% (inactive) |
| O=C(CCS(=O)(=O)c1cc(Br)cc2c1N(C(=O)C1CC1)CC2)NCC1CCCO1 (configuration not stated) | 0% (inactive) |
| CCCNS(=O)(=O)c1ccc(C(=O)NCC2CCCO2)cc1 (configuration not stated) | 0% (inactive) |
| CC(C)Oc1ccc(C2C(C(=O)c3ccco3)=C(O)C(=O)N2CCCN(C)C)cc1 (configuration not stated) | 0% (inactive) |
| Cn1ncc2c(Nc3ccccc3Br)ncnc21 | 0% (inactive) |
